AHR activator: AHR activators, primary screen, cell-based, luminescence, luciferase reporter, human; Aryl hydrocarbon receptor (Homo sapiens), P35869; AHR-responsive luciferase reporter cells; activation, % at 5 µM; 2.5% of 320,000 active; in the data active = activation above about 47%
Target sequence (P35869 whole entry, looked up): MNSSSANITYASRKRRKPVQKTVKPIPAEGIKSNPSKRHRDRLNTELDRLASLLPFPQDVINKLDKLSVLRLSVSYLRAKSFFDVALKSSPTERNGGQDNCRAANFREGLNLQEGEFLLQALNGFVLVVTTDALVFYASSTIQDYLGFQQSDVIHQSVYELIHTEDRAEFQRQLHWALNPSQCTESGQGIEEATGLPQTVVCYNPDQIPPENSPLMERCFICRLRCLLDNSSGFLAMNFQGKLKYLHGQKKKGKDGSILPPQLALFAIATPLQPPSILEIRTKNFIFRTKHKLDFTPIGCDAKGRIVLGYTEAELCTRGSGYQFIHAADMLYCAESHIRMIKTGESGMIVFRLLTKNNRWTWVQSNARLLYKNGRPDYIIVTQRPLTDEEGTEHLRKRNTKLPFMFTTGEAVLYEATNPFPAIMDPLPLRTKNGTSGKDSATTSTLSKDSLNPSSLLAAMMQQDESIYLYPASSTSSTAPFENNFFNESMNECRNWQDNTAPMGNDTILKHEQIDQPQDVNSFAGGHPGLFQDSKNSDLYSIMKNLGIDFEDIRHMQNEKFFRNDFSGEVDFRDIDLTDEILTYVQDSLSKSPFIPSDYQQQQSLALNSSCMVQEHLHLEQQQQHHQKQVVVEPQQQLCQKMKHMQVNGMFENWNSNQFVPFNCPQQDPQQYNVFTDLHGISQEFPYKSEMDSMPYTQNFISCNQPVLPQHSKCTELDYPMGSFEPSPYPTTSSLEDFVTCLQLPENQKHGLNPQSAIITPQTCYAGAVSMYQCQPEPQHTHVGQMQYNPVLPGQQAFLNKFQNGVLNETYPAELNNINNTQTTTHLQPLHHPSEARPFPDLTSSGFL
GAA850 FXN act: FXN promoter activators, primary screen, cell-based, luciferase luminescence, HEK293 lucGAA850 | AID 540364, 2011 | 0.56% of 360,000 active | activation, % at 6 µM | HEK293 lucGAA850 FXN promoter luciferase reporter, 24 h; percent of 10 µM SAHA response;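 active = activation above the average of all compounds screened plus 3 SD, cutoff fixed separately per campaign, cut at about 7.5% in these data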
HSF1 activator: HSF-1 activators, primary screen, NIH3T3-HGL cells, MG132 stress, luminescence, single point; NIH3T3-HGL HSF-1 luciferase reporter, 8 h; 100% = twice DMSO control signal; activation, % at 9 µM; 1.7% of 300,000 active;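 active = mean replicate activation of at least 50% with a set share of replicates each reaching 50%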
HSF1 inh: HSF1 inhibitors in luciferase reporter cells, primary screen, cell-based, NIH3T3, luminescence; 0.77% of 300,000 active; NIH3T3-HGL HSE-luciferase, MG132-induced, luminescence 8 h; hits give low values; activity change, negative = inhibition, % at 7.5 µM (by protocol);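 active = more than half of replicate wells show activity change below -50%, luminescence cut by over half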;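 note: luciferase reports HSF-1 transcriptional activity via heat shock element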
Hits are given with their value. The list is not random: actives were taken first. Their share in the collection is about 4.6%.

What do the screens show for `Cc1cc(C(=O)CSc2nnc(-c3ccncc3)n2-c2ccccc2)c(C)n1C`?
AHR activator: inactive; GAA850 FXN act: inactive; HSF1 activator: inactive; HSF1 inh: inactive

How did O=C(Nc1nnc(C2CC2)s1)c1cc(S(=O)(=O)N2CCN(c3ccccc3)CC2)ccc1Cl do in these assays?
AHR activator: inactive; GAA850 FXN act: inactive; HSF1 activator: inactive; HSF1 inh: inactive

How did CN(C)S(=O)(=O)c1cccc(-c2csc(N/N=C/c3ccco3)n2)c1 do in these assays?
AHR activator: inactive; GAA850 FXN act: inactive; HSF1 activator: inactive; HSF1 inh: inactive

How did CCOC(=O)c1c(C)[nH]c(O)c1C=Nc1ccc(Cl)cc1 do in these assays?
AHR activator: 77; GAA850 FXN act: inactive; HSF1 activator: inactive; HSF1 inh: inactive

What do the screens show for `O=S(=O)(c1ccc(F)cc1)c1snnc1-c1ccccc1`?
AHR activator: inactive; GAA850 FXN act: inactive; HSF1 activator: inactive; HSF1 inh: inactive

Results for O=c1/c(=C\c2cccn2-c2ccccc2)sc2nc3ccccc3n12 ?
GAA850 FXN act: inactive

How did COCCN(C(=O)CCC(=O)Nc1ccccn1)C(C(=O)NC1CCCC1)c1ccc(OC)cc1 (configuration not stated) do in these assays?
AHR activator: inactive; GAA850 FXN act: inactive; HSF1 activator: inactive; HSF1 inh: inactive

How did COc1nnc(-c2ccc(N3CCCCC3)c(NC(C)=O)c2)c2ccccc12 do in these assays?
AHR activator: 78; GAA850 FXN act: inactive; HSF1 activator: inactive; HSF1 inh: inactive

What do the screens show for `CNC(=O)NNC(=O)c1csc(Cc2c(Cl)sc3ccc(Cl)cc23)n1`?
AHR activator: 47; GAA850 FXN act: inactive; HSF1 activator: inactive; HSF1 inh: inactive

How did CC1(C)Cc2c(c(N3CCOCC3)nc3sc(C(N)=O)c(N)c23)CO1 do in these assays?
AHR activator: inactive; GAA850 FXN act: inactive; HSF1 activator: inactive; HSF1 inh: inactive

How did O=C(Nc1ccc(Cl)cc1)N1CCN(c2ccc3nnc(-c4ccc(F)cc4)n3n2)CC1 do in these assays?
AHR activator: inactive; GAA850 FXN act: inactive; HSF1 activator: inactive; HSF1 inh: inactive

How did O=[N+]([O-])c1ccc(Oc2cccc3cccnc23)c([N+](=O)[O-])c1 do in these assays?
AHR activator: 53; GAA850 FXN act: inactive; HSF1 activator: inactive; HSF1 inh: inactive

What do the screens show for `CC(=O)Nc1cccc(NC(=O)Cc2cccs2)c1`?
AHR activator: inactive; GAA850 FXN act: inactive; HSF1 activator: inactive; HSF1 inh: inactive

What do the screens show for `CC1C(=O)N2CCCc3cc(S(=O)(=O)N4CCN(c5ccc(F)cc5)CC4)cc1c32` (configuration not stated)?
AHR activator: inactive; GAA850 FXN act: inactive; HSF1 activator: inactive; HSF1 inh: inactive

What do the screens show for `COc1ccc(C(=O)C[n+]2ccc3ccccc3c2C)cc1`?
AHR activator: 58.8; GAA850 FXN act: inactive; HSF1 activator: inactive; HSF1 inh: inactive

Results for Cc1cc(C(=O)N2CCc3ccccc32)c2ccccc2n1 ?
AHR activator: inactive; GAA850 FXN act: inactive; HSF1 activator: inactive; HSF1 inh: inactive

What do the screens show for `Cc1cc(=O)n2nc(-c3ccc(C(F)(F)F)cc3)sc2n1`?
AHR activator: inactive; GAA850 FXN act: inactive; HSF1 activator: inactive; HSF1 inh: -69.7

Results for Cc1c(Cl)c(C(=O)NNC(=S)Nc2ccc(F)cc2)nn1C ?
AHR activator: inactive; GAA850 FXN act: inactive; HSF1 activator: 59; HSF1 inh: inactive

What do the screens show for `CCCCOC(=O)CSC1=C(C#N)C(c2ccc3c(c2)OCO3)CC(=O)N1` (configuration not stated)?
AHR activator: inactive; GAA850 FXN act: inactive; HSF1 activator: inactive; HSF1 inh: inactive

How did COc1ccc(OCc2cc(C(=O)N(C)CCC3CCOCC3)no2)c(Cl)c1 do in these assays?
AHR activator: inactive; GAA850 FXN act: inactive; HSF1 activator: 77; HSF1 inh: inactive

How did Cc1ccc(S(=O)(=O)N/N=C2\C(=O)C3(C)CCC2C3(C)C)cc1 (configuration not stated) do in these assays?
AHR activator: inactive; GAA850 FXN act: inactive; HSF1 activator: inactive; HSF1 inh: inactive

What do the screens show for `C=C(C(=O)c1ccccc1)C(c1ccccc1)C(C)C(=O)c1ccccc1` (configuration not stated)?
AHR activator: inactive; GAA850 FXN act: inactive; HSF1 activator: 62; HSF1 inh: inactive

How did Cc1ccc(OCc2cc(C(=O)N(C)CCc3nc4ccccc4[nH]3)no2)cc1C do in these assays?
GAA850 FXN act: inactive; HSF1 activator: inactive; HSF1 inh: -88

How did Oc1csc(Cc2nc(-c3ccccc3F)cs2)n1 do in these assays?
AHR activator: inactive; GAA850 FXN act: inactive; HSF1 activator: inactive; HSF1 inh: inactive

How did CC(=O)Nc1ccc(SCC(=O)c2cc(C)n(Cc3cccs3)c2C)cc1 do in these assays?
AHR activator: inactive; GAA850 FXN act: inactive; HSF1 activator: inactive; HSF1 inh: -69

What do the screens show for `CCc1ccccc1N(CC(=O)N1CCCC1)S(C)(=O)=O`?
AHR activator: inactive; GAA850 FXN act: inactive; HSF1 activator: inactive; HSF1 inh: -56

Results for O=C(Cc1cccs1)Nc1nc2c(ccc3ccccc32)s1 ?
AHR activator: 60.5; GAA850 FXN act: inactive; HSF1 activator: inactive; HSF1 inh: inactive

How did COc1cc(C(=O)Nc2ccc3c(c2)OCO3)c([N+](=O)[O-])cc1OC do in these assays?
AHR activator: 59; GAA850 FXN act: inactive; HSF1 activator: inactive; HSF1 inh: inactive

What do the screens show for `O=C(CCS(=O)(=O)Cc1ccccc1)N1CCN(c2ccc([N+](=O)[O-])cc2)CC1`?
AHR activator: inactive; GAA850 FXN act: inactive; HSF1 activator: inactive; HSF1 inh: inactive

What do the screens show for `Cc1[nH]c2ccccc2c(=O)c1C(=O)/C=C/c1ccccc1`?
AHR activator: inactive; GAA850 FXN act: inactive; HSF1 activator: 87; HSF1 inh: inactive

How did Cc1ccc2[nH]c3c(N4CCc5ccccc5C4)ncnc3c2c1 do in these assays?
AHR activator: inactive; GAA850 FXN act: inactive; HSF1 activator: 92.0; HSF1 inh: inactive

Results for O=C(NCc1ccccc1F)C1CCCN1C(=O)Nc1ccc(Cl)cc1 (configuration not stated) ?
AHR activator: inactive; GAA850 FXN act: inactive; HSF1 activator: inactive; HSF1 inh: inactive

Results for CCOC(=O)N1CCC(Nc2c([N+](=O)[O-])cc(C(=O)O)cc2[N+](=O)[O-])CC1 ?
AHR activator: inactive; GAA850 FXN act: inactive; HSF1 activator: inactive; HSF1 inh: inactive

What do the screens show for `C=CS(=O)(=O)c1sc(Cl)c(N2CCOCC2)c1[N+](=O)[O-]`?
GAA850 FXN act: inactive; HSF1 activator: 74.2; HSF1 inh: inactive

How did CCc1ccccc1N(C(=O)c1snc(C(N)=O)c1N)C(C(=O)NCC1CCCO1)c1ccc(C)o1 (configuration not stated) do in these assays?
AHR activator: 79; GAA850 FXN act: inactive; HSF1 activator: inactive; HSF1 inh: inactive

How did CCN(CC)S(=O)(=O)c1ccc2c(c1)nc(SCC(=O)NC1CC1)n2-c1ccccc1OC do in these assays?
AHR activator: inactive; GAA850 FXN act: inactive; HSF1 activator: 56; HSF1 inh: inactive

How did COC(=O)c1cc(OC)c(OC)cc1NC(=O)CCNC(=O)c1ccco1 do in these assays?
AHR activator: inactive; GAA850 FXN act: inactive; HSF1 activator: inactive; HSF1 inh: inactive

Source: PubChem (several laboratories)
